BAZ2B block – inhibitors of human BAZ2B bromodomain; Q9UIF8; AlphaScreen BAZ2B-H3K14Ac peptide displacement; Potency, µM (top dose mostly 114 µM), actives largely listed as inhibitors; actives 4.4% (n = 360,000); further: nearly all actives have a fitted effect of over 60% in size
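Multi-concentration screen (max 110 uM) measuring displacement of acetylated histone H3 peptide from BAZ2B by AlphaScreen, using 50 nM protein, 50 nM peptide and 10 ug/mL streptavidin donor plus Ni-chelate acceptor beads.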
JMJD2A Tudor inh – inhibitors of human JMJD2A Tudor domain | O75164 | AlphaScreen JMJD2A-Tudor / H3K4me3 peptide binding | Potency, µM (doses to about 114 µM), actives largely listed as inhibitors | actives 4.4% (n = 390,000); further: nearly all actives have a fitted effect of over 50% in size
G9a inh – G9a (human) methyltransferase inhibition; actives 8.8% (n = 350,000); G9a H3K9 monomethylation, AlphaScreen, 2 h; Q96KQ7; Potency, µM (top dose mostly 102 µM), hits mostly inhibitors; further: nearly all actives have a fitted effect of over 75% in size
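Signal arises when biotinylated H3K9 peptide, once monomethylated, bridges streptavidin donor and antibody-captured acceptor beads. Enzyme at 20 nM was preincubated 15 min with test compounds; peptide 500 nM and SAM 20 uM then reacted for 2 h.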
L3MBTL1 inh – L3MBTL1 (human) inhibition; AID 485360; actives 0.66% (n = 230,000); AlphaScreen L3MBTL1–H3K9me1 peptide binding; Q9Y468; Potency, µM (series often up to 57.1 µM), usual class: inhibitors; further: nearly all actives have a fitted effect of over 60% in size
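Read-out is AlphaScreen signal from streptavidin donor and nickel chelate acceptor beads (10 ug/mL final each) bridging L3MBTL1 (50 nM) and biotinylated K9-monomethylated H3(1-15) peptide (75 nM), after 30 min compound exposure at room temperature.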
Sfp PPTase inh – inhibitors of Bacillus subtilis Sfp phosphopantetheinyl transferase. Biochemical Sfp PPTase activity, qHTS. AID 1490. actives 3.5% (n = 310,000). Potency, µM, usual class: inhibitors;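 further: the enzyme is Sfp with the accession as filed and its product quenches rhodamine fluorescence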
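With Hepes-Na pH 7.6 buffer containing 10 mM MgCl2, Sfp (15 nM) modified BHQ-2-YbbR (12.5 uM) using rhodamine-CoA (5 uM). Two reads 30 minutes apart at 525/598 nm yielded each well's rate.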
HP1b chromo inh – inhibitors of HP1-beta chromodomain binding to methylated histone tails | P83916 | AlphaScreen HP1-beta / biotin-H3K9me3 peptide binding | Potency, µM (highest dose often 114 µM), most hits filed as inhibitors | actives 0.56% (n = 390,000); further: nearly all actives have a fitted effect of over 70% in size
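AlphaScreen: HP1-beta (50 nM) preformed 30 min with biotin-H3(1-18)K9me3 peptide (50 nM) in PBS pH 7.4, 0.01% Tween-20. Compound added for 30 min at RT, then streptavidin donor/nickel chelate acceptor beads (10 ug/mL) for 30 min.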
A number is an active result; . = inactive; ? = inconclusive; / = no result shown; ! = not confirmed by another sample; [ ] = dose if it differs, or a comment. Hits are enriched below; roughly 12% of the tested compounds scored in any of these assays. The call rests on the fitted dose curve; in most records, active means well fitted curve in the direction sought with a large enough effect; inconclusive means small, poorly fitted or top-dose-only effect, or another doubt; inactive means no such curve, though single readings can be large; an effect the other way counts as inactive or inconclusive.

SMILES	BAZ2B block	JMJD2A Tudor inh	G9a inh	L3MBTL1 inh	Sfp PPTase inh	HP1b chromo inh
Cc1cc(C)nc(NS(=O)(=O)c2cccs2)c1	.	.	56µM	.	.	.
CCN(CC)C(=O)c1sc(NC(=O)c2c(OC)cccc2OC)c(C#N)c1C	.	.	18µM	.	.	.
Cc1c(CC(=O)O)c(=O)oc2c(C)c3occ(-c4ccc(F)cc4)c3cc12	?	.	.	/	35.5µM	.
COC(=O)c1ccc([C@H]2Nc3ccc(S(=O)(=O)Nc4cccc(C)c4)cc3[C@H]3C=CC[C@H]32)cc1	39.8µM	35.5µM	4.47µM	/	/	.
Cc1ccc(NC(=O)CSc2nc(NS(=O)(=O)c3ccccc3)cc(=O)[nH]2)cc1	?	50µM	?	/	.	.
CCOC(=O)c1c(-c2cccs2)csc1NC(=O)CN(CC)CC	.	.	.[12.7 µM]	.	.	.
Cc1nnsc1NC(=O)OCC(C)(C)C	.	.	50µM	.	.	.
COc1ccc(C[C@@H]2CN3C(=NC[C@@H]3Cc3ccc(O)cc3)N2C[C@H](C)NC(=O)CCC2CCCCC2)cc1	.	?	/	/	79µM	.
Cn1ccnc1SCC(=O)c1cccc(Br)c1	.	.	?	/	.	?
CCc1ccc(OCC(=O)NC(NC(=S)Nc2ccccc2)C(Cl)(Cl)Cl)cc1 (stereo not drawn)	.	.	.	.	.	.
C(=C\c1sc(Nc2ccccc2)n[n+]1-c1ccccc1)/c1ccccc1	/	56µM	/	/	/	?
CC(=O)NC12CC3CC(C1)CC(C(=O)Nc1nc4ccc(F)cc4s1)(C3)C2	.	.	?	/	.	.
CC(C)Oc1ccc(CNC(=O)c2ccc(Cn3c(=O)c4cccn4c4cccnc43)cc2)cc1	.	.	.	/	/	.
Cc1cc(-c2n[nH]c(=S)n2/N=C/c2ccc(C)s2)n[nH]1	?	7.9µM	1.8µM	.	.	.
COc1ccc(CC(=O)Nc2ccc(OC)nc2)cc1	/	.	.	.	.	.
Cc1cc(C)c(NC(=O)CCCN2C(=O)COc3ccc(C)cc32)c(C)c1	.	.	.	/	/	.
c1csc(CNc2ncncc2-c2ccc3c(c2)OCO3)c1	/	/	/	/	.	/
COc1ccccc1Cn1ccn(Cc2c(F)cccc2Cl)c(=O)c1=O	.	.	.	/	/	.
COC(=O)c1scc(-c2ccc(C)cc2)c1S(=O)(=O)Nc1ccc(NC(C)=O)cc1	.	.	.	/	/	.
COC(=O)CCSc1nc(N2CCOCC2)c2c(c1C#N)CC(C)(C)OC2	.	.	.[2.33 µM]	/	79µM	.
CCCCC1C(=O)N(c2ccccc2)N(c2ccccc2)C1=O	.	.	10µM!	?	?	.
O=C(c1cc(-c2ccc(Br)cc2)on1)N1CCc2ccccc2C1	.	50.1µM	.	/	.	.
Cc1ccc(C2CCN(C(=O)Nc3ccc(C)c(C)c3)C2)cc1 (stereo not drawn)	.	.	.	/	/	.
COc1ccc(-c2csc(-c3cccnc3)n2)cc1C	.	.	.[0.501 µM]	.	50µM	.
CCCCN(C(=O)c1ccc(C)o1)c1c(N)n(CC(C)C)c(=O)[nH]c1=O	.	.	.[12.7 µM]	.	/	.
SMILES	BAZ2B block	JMJD2A Tudor inh	G9a inh	L3MBTL1 inh	Sfp PPTase inh	HP1b chromo inh
CCSc1nc2sc3c(c2c(=O)n1C1CCCCC1)CCN(C)C3	.	.	?	.	.	.
S=C1NC2(CCS1)Oc1ccccc1C1CC(c3ccccc3)=NN12 (stereo not drawn)	?	/	50.1µM	/	?	/
O=C(O)CC/C=C\CC[C@@H]1[C@@H](N2CCCCC2)[C@@H](O)C[C@@H]1OCc1ccc(-c2ccccc2)cc1	/	/	?	/	.	/
Cc1ccc(CC(=O)Nc2ccc(C(=O)N3CCOCC3)cc2)cc1	.	.	17.8µM	/	.	.
CCCCN1C(=O)CN(C2CCCCC2)C(=O)C1c1ccc(OC(C)C)c(OC)c1 (stereo not drawn)	.	.	.	/	/	.
O=C(O)c1ccc(NS(=O)(=O)c2ccc3c(c2)C2C=CCC2C(c2ccccc2F)N3)cc1 (stereo not drawn)	50.1µM	?	10µM	7.94µM	10µM	.
CC(C)c1nc(N2CCN(C(=O)c3ccco3)CC2)c(C#N)c2c1COC(C)(C)C2	?	.	?	/	.	?

Source: PubChem BioAssay (National Center for Advancing Translational Sciences (NCATS))
